± gives the standard deviation of the averaged measurements. The full data set covers some 6,500 targets. This sample favours those with the largest changes.
Compound: Nc1ncnc2c1ncn2[C@@H]1O[C@H](COP(=O)(O)OP(=O)(O)OP(=O)(O)O)[C@@H](O)[C@H]1O [adenosine triphosphate]
Test: NP40-soluble protein abundance relative to vehicle (solubility fold change) (ratio); higher = more soluble protein in presence of ATP
In short: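 Eight concentrations, 0.1 to 10 mM, were tested on Jurkat crude lysate for 10 min at room temperature and then 3 min at 37 °C, in three independent experiments. The lysate was solubilised with 0.8% NP40 and benzonase, ultracentrifuged, and the supernatant TMT-labelled for LC-MS/MS. Each value is the fold change against the detergent-processed vehicle in its own replicate, from vsn-normalised intensities.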

Sequence of UniProt Q8NI77 (Q8NI77 whole entry): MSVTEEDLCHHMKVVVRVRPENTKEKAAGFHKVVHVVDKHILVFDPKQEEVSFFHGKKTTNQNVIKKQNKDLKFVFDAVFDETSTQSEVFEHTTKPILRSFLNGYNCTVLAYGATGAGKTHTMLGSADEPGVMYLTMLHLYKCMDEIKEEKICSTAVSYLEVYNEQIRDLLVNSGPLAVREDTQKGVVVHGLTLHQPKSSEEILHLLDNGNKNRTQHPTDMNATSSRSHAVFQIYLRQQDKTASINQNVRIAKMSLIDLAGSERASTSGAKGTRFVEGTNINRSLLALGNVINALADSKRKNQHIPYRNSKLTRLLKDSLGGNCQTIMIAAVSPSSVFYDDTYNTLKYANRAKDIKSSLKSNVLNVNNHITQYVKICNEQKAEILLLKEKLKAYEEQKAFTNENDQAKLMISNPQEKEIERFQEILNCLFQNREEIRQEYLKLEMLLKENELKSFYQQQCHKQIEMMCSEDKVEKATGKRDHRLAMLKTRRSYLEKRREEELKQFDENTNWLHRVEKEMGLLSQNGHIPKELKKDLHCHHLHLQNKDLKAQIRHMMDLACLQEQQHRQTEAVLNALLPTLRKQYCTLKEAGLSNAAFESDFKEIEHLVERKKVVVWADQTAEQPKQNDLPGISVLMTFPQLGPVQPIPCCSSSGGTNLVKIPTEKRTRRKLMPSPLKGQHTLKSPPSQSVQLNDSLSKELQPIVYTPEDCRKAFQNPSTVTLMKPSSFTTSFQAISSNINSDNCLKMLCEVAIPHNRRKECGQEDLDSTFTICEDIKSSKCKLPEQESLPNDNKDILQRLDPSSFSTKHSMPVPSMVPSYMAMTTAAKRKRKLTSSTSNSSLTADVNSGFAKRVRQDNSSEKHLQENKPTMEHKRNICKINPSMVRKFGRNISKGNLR
Sequence of UniProt Q8IY47 (Q8IY47 whole entry): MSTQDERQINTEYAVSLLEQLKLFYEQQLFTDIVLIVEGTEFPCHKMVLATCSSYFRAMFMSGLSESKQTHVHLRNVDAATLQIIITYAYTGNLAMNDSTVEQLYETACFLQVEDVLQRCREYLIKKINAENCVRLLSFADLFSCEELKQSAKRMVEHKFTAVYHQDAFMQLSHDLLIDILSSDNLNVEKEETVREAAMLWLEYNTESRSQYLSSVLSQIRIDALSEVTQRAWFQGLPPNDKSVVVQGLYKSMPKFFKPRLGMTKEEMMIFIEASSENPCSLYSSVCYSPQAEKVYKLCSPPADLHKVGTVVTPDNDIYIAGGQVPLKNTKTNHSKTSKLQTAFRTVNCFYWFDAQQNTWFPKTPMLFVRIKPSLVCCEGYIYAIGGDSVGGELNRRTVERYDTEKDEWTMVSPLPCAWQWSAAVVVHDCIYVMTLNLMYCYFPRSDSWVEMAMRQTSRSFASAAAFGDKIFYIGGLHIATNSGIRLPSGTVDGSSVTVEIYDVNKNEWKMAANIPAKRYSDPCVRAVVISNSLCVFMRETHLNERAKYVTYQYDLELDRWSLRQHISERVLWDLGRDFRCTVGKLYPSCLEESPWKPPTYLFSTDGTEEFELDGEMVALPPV
Sequence of UniProt Q86Y01 (Q86Y01 whole entry): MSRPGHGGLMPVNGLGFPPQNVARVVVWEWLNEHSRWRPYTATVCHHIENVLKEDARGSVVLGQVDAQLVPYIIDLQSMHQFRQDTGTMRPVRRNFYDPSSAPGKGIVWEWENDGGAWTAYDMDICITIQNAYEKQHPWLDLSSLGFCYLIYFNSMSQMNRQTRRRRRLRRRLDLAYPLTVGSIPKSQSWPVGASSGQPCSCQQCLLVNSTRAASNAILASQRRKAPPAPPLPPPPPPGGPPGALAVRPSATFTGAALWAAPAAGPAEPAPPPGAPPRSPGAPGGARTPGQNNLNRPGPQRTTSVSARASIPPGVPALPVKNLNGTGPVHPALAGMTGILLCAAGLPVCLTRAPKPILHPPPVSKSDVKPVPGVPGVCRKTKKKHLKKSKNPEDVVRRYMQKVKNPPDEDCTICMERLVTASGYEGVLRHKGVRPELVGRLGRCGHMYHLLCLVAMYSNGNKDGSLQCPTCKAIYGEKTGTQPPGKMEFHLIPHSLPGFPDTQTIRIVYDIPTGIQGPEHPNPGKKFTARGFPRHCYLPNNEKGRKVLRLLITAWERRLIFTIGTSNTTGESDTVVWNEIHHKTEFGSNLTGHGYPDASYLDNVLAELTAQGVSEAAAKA
Sequence of UniProt Q6I9Y2 (Q6I9Y2 whole entry): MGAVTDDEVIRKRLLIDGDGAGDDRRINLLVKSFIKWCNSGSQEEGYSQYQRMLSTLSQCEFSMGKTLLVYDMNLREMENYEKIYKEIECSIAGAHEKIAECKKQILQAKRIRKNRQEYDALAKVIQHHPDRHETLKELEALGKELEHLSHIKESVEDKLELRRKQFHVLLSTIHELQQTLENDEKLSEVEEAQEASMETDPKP
Sequence of UniProt Q13601 (Q13601 whole entry): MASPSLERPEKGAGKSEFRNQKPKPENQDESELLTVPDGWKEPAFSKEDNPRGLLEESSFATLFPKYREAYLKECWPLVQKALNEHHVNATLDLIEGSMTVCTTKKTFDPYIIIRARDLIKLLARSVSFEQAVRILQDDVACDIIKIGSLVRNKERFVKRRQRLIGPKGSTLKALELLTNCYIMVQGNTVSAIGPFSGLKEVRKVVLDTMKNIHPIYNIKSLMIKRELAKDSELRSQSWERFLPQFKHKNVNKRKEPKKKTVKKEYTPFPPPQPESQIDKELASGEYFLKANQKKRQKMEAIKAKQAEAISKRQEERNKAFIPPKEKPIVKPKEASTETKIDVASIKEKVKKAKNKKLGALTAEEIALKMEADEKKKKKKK
Sequence of UniProt Q8NC60 (Q8NC60 whole entry): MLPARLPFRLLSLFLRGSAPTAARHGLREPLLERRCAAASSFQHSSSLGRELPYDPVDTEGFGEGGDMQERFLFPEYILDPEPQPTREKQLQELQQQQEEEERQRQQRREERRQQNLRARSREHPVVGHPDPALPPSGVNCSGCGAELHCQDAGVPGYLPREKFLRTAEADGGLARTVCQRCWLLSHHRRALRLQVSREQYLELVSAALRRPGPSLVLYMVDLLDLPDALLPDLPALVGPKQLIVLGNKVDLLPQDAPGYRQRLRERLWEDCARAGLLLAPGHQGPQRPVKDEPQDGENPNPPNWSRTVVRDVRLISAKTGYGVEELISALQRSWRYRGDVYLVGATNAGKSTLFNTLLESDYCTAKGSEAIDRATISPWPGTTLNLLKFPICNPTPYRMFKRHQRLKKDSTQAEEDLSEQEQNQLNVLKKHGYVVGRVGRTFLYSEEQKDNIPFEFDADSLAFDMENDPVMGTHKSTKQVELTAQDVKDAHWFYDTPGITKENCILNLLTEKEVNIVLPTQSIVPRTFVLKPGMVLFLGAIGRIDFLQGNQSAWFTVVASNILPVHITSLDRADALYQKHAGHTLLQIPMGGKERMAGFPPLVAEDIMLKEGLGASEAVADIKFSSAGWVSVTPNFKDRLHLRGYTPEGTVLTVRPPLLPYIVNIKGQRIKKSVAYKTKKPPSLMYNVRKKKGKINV
Sequence of UniProt Q8NFG4 (Q8NFG4 whole entry): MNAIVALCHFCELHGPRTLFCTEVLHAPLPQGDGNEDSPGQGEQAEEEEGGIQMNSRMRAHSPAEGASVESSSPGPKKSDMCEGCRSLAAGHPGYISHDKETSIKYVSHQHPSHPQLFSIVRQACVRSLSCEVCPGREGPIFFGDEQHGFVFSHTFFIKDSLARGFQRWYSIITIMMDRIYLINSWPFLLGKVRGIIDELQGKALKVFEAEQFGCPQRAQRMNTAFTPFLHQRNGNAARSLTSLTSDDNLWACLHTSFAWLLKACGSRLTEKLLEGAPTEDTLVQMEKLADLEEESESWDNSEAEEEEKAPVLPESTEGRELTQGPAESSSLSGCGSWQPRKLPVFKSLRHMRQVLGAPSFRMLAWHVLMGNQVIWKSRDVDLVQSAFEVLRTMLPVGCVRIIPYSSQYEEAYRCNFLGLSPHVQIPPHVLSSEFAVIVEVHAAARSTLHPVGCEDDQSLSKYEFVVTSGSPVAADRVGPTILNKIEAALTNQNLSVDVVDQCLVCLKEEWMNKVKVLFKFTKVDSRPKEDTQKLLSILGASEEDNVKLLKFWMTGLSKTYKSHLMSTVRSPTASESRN
Sequence of UniProt Q7Z5G4 (Q7Z5G4 whole entry): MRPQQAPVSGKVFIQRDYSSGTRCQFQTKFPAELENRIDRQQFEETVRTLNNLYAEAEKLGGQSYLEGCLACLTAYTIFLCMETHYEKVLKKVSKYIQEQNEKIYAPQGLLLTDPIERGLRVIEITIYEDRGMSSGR
Sequence of UniProt Q8WUY8 (Q8WUY8 whole entry, one chain of several): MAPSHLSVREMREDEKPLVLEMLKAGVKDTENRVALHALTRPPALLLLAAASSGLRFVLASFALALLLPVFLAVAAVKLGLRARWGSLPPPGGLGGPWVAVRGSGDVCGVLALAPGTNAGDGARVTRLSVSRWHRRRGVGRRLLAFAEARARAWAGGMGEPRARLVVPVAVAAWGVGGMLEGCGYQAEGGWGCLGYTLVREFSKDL
Sequence of UniProt Q86W42 (Q86W42 whole entry): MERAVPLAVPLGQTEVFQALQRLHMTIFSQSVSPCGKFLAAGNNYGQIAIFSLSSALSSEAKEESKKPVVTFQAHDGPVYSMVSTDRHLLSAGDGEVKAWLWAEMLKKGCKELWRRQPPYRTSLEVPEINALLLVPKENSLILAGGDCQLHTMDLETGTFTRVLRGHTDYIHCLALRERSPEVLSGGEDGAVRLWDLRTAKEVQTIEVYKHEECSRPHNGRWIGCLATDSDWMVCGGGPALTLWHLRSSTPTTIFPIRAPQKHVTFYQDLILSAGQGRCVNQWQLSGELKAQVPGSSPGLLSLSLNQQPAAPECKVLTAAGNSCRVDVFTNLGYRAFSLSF
Sequence of UniProt Q15388 (Q15388 whole entry): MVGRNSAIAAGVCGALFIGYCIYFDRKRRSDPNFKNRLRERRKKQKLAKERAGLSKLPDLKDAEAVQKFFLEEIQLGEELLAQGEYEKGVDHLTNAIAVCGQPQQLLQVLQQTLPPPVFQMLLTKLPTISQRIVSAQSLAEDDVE

Target	NP40-soluble protein abundance (concentration: 1mM)	NP40-soluble protein abundance (concentration: 2mM)	NP40-soluble protein abundance (concentration: 4mM)	NP40-soluble protein abundance (concentration: 6mM)	NP40-soluble protein abundance (concentration: 8mM)	NP40-soluble protein abundance (concentration: 10mM)
LYPLAL1 (UniProt Q5VWZ2)	0.942 ± 0.077	0.936 ± 0.066	0.892 ± 0.048	0.879 ± 0.12	0.883 ± 0.03	0.904 ± 0.057
UniProt Q10567|Q10567-2|Q10567-3	0.9721 ± 0.0088	0.973 ± 0.015	0.922 ± 0.022	0.964 ± 0.013	0.951 ± 0.0014	0.934 ± 0.024
KIF18A (UniProt Q8NI77)	1.09 ± 0.11	0.996 ± 0.2	1.09 ± 0.035	1.06 ± 0.013	1.09 ± 0.18	1.18 ± 0.16
UniProt Q7Z5G4|Q7Z5G4-3	0.928 ± 0.02	0.914 ± 0.015	0.902 ± 0.019	0.885 ± 0.046	0.878 ± 0.014	0.897 ± 0.032
UniProt Q86Y01	0.964 ± 0.033	1.05 ± 0.022	1.12 ± 0.065	1.05 ± 0.088	1.09 ± 0.012	1.15 ± 0.1
FLCN (UniProt Q8NFG4)	1.02 ± 0.056	1 ± 0.037	1.05 ± 0.066	0.988 ± 0.058	0.977 ± 0.07	0.974 ± 0.033
UniProt Q3KQU3|Q3KQU3-4	1.08 ± 0.1	1.03 ± 0.11	1.09 ± 0.13	1.13 ± 0.26	1.1 ± 0.16	1.14 ± 0.13
GRAMD4 (UniProt Q6IC98)	1.01 ± 0.02	0.998 ± 0.02	0.994 ± 0.035	1.02 ± 0.031	1.02 ± 0.025	1.01 ± 0.02
TOMM20 (UniProt Q15388)	0.921 ± 0.086	0.896 ± 0.044	0.903 ± 0.11	0.886 ± 0.041	0.8947 ± 0.0073	0.803 ± 0.21
FAM117B (UniProt Q6P1L5)	0.945 ± 0.048	0.984 ± 0.061	0.97 ± 0.039	0.978 ± 0.042	0.952 ± 0.069	0.946 ± 0.032
UniProt Q15906|Q15906-2	1.13 ± 0.12	1.13 ± 0.092	1.22 ± 0.12	1.27 ± 0.23	1.24 ± 0.12	1.26 ± 0.13
KRR1 (UniProt Q13601)	1.12 ± 0.012	1.16 ± 0.043	1.23 ± 0.066	1.27 ± 0.047	1.29 ± 0.026	1.42 ± 0.033
TTC19 (UniProt Q6DKK2)	0.971 ± 0.078	0.922 ± 0.037	0.973 ± 0.043	0.923 ± 0.04	0.985 ± 0.038	0.865 ± 0.094
UniProt Q8NCU8-2	0.876 ± 0.17	0.822 ± 0.086	0.826 ± 0.14	0.769 ± 0.068	0.883 ± 0.12	0.752 ± 0.038
UniProt Q8WUY8|M0R1E3	1.02 ± 0.085	1.049 ± 0.0036	1.13 ± 0.032	0.966 ± 0.052	1.03 ± 0.067	1.08 ± 0.013
KBTBD2 (UniProt Q8IY47)	1.14 ± 0.13	1.11 ± 0.027	1.15 ± 0.07	1.05 ± 0.044	1.16 ± 0.13	1.08 ± 0.026
UniProt Q86W42|Q86W42-2	1.59 ± 0.18	1.69 ± 0.05	2 ± 0.087	2.16 ± 0.071	2.47 ± 0.094	2.55 ± 0.19
UniProt Q8NC60	0.967 ± 0.17	0.876 ± 0.13	0.889 ± 0.13	0.876 ± 0.2	0.945 ± 0.15	0.942 ± 0.14

Target	NP40-soluble protein abundance (concentration: 1mM)	NP40-soluble protein abundance (concentration: 2mM)	NP40-soluble protein abundance (concentration: 4mM)	NP40-soluble protein abundance (concentration: 6mM)	NP40-soluble protein abundance (concentration: 8mM)	NP40-soluble protein abundance (concentration: 10mM)
RNF20 (UniProt Q5VTR2)	0.962 ± 0.05	0.961 ± 0.02	0.935 ± 0.024	0.997 ± 0.041	0.935 ± 0.019	0.933 ± 0.017
TBL3 (UniProt Q12788)	1.15 ± 0.06	1.3 ± 0.04	1.58 ± 0.036	1.59 ± 0.11	1.89 ± 0.1	2.01 ± 0.089
UniProt Q0VDD8-4	0.837 ± 0.098	0.884 ± 0.028	0.9026 ± 0.0016	0.9241 ± 0.0037	0.956 ± 0.13	1.06 ± 0.059
UniProt Q13045|Q13045-2	1.01 ± 0.039	0.985 ± 0.042	0.974 ± 0.03	0.949 ± 0.058	0.976 ± 0.026	0.968 ± 0.051
PDCD7 (UniProt Q8N8D1)	1.22 ± 0.14	1.24 ± 0.058	1.48 ± 0.099	1.48 ± 0.024	1.49 ± 0.13	1.76 ± 0.16
UniProt Q5T280	1.03 ± 0.085	1.08 ± 0.077	1.23 ± 0.12	1.47 ± 0.17	1.52 ± 0.21	1.83 ± 0.22
PDCD11 (UniProt Q14690)	1.09 ± 0.092	1.14 ± 0.056	1.29 ± 0.062	1.5 ± 0.13	1.75 ± 0.073	2.06 ± 0.15
UniProt Q5T200|Q5T200-2	1.04 ± 0.057	1.1 ± 0.056	1.15 ± 0.077	1.22 ± 0.094	1.21 ± 0.086	1.29 ± 0.093
UniProt Q4G0J3|Q4G0J3-3	1.17 ± 0.046	1.22 ± 0.047	1.36 ± 0.021	1.507 ± 0.0071	1.56 ± 0.049	1.71 ± 0.018
URB2 (UniProt Q14146)	1.21 ± 0.1	1.36 ± 0.15	1.61 ± 0.058	1.68 ± 0.11	2.04 ± 0.16	2.19 ± 0.46
UniProt Q6KCM7-2|Q6KCM7-3|Q6KCM7|Q6KCM7-4|Q6KCM7-5	0.871 ± 0.048	0.884 ± 0.061	0.831 ± 0.012	0.758 ± 0.085	0.868 ± 0.039	0.894 ± 0.026
UniProt Q6IN85	1.03 ± 0.066	0.979 ± 0.042	0.946 ± 0.041	0.991 ± 0.048	0.956 ± 0.047	0.935 ± 0.08
UniProt Q8N766|Q8N766-3	0.974 ± 0.082	0.977 ± 0.065	0.982 ± 0.056	0.878 ± 0.1	0.934 ± 0.013	0.977 ± 0.052
UniProt Q08170	1.58 ± 0.12	1.68 ± 0.08	1.66 ± 0.095	1.81 ± 0.058	1.68 ± 0.052	1.64 ± 0.073
ERCC6L (UniProt Q2NKX8)	0.999 ± 0.024	0.986 ± 0.026	0.971 ± 0.024	0.999 ± 0.033	0.966 ± 0.0079	0.978 ± 0.017
THOC7 (UniProt Q6I9Y2)	1.4 ± 0.11	1.5 ± 0.15	1.73 ± 0.19	1.95 ± 0.38	2.12 ± 0.2	2.03 ± 0.26
UniProt Q6Y7W6|Q6Y7W6-4|Q6Y7W6-5	1.05 ± 0.076	1.08 ± 0.05	1.1 ± 0.051	1.18 ± 0.068	1.12 ± 0.029	1.16 ± 0.045
